We go through 7 compounds from PubChem BioAssay AID2680 (National Center for Advancing Translational Sciences (NCATS), 2010).

The other results are listed elsewhere or left out. A call without a number means that no potency is given here. Results filed as inconclusive are left out. Active and inactive are the calls of the source. Calls follow the shape of the dose curve; as a rule, active = well fitted inhibition curve with a large enough effect; inconclusive = small, poorly fitted or top-dose-only effect; inactive = no such curve, though single readings can be large or run the other way.

The experiment deals with Glutathione-independent formaldehyde dehydrogenase (Pseudomonas putida) (UniProt P46154). The experiment is described as follows: Counterscreen for JMJD2E Inhibitors: qHTS Assay for Inhibitors of Formaldehyde Dehydrogenase (FDH). The conditions noted are these: FDH enzyme assay, NADH fluorescence kinetic; series mostly up to 56.7 µM. Here is the method: This assay is a counterscreen for a related assay for inhibitors of JMJD2E. See AID 2147 for details. The JMJD2E assay utilized an FDH-coupled protocol. To screen for false positive results in the primary assay due to inhibition of the formaldehyde dehydrogenase coupled enzyme, an FDH-only assay was run using FDH as the enzyme (0.000025 U/uL final concentration) and 10 uM formaldehyde and 0.25 mM NAD+ as the substrate, and following the same fluidic protocol as described in AID 2147 for the coupled HTS assay. Actives in this assay are likely false positives of the primary HTS.
Chain of Glutathione-independent formaldehyde dehydrogenase (Pseudomonas putida) (P46154 whole entry, looked up): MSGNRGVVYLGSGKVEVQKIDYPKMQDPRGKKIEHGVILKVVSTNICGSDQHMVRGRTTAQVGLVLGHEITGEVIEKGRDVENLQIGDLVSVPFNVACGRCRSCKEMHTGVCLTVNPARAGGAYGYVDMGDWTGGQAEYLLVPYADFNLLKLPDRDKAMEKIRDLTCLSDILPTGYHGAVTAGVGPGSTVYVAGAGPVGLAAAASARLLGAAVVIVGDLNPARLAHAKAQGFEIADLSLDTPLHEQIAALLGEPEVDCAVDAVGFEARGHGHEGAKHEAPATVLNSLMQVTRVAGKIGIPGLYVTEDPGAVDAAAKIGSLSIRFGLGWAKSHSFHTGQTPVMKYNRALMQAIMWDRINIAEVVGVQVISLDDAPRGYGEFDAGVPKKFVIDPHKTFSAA
Assay is initiated by dispensing 3 uL of enzyme solution (4/3x final concentration) into a 1,536-well assay plate using a nanoliter solenoid-based dispenser (Beckman-Coulter, Fullerton, CA). After pintool transfer of compound solution, the assay plate is incubated at room temperature for 10 minutes, followed by a 1 uL addition of 4x substrate solution to initiate the reaction (final assay volume of 4 uL). The plate is then manually transferred into the ViewLux reader for kinetic measurements.
With `Nc1ccc(Nc2cc(O)c3ncccc3c2)cc1`, the Potency result is “inactive”. The same measure for `Cc1ccc(N2C(=O)CC(Sc3ncn[nH]3)C2=O)cc1` (configuration not stated): 316 nM (active); for `COc1ccc(Cl)cc1CSc1ncn[nH]1`: 316 nM (active). For `Oc1ccc(/C=C/c2c(F)cccc2F)c2cccnc12`, the Potency entry was “inactive”.

As to `O=C1CC(Sc2ncn[nH]2)C(=O)N1c1ccccc1` (configuration not stated), the Potency is 316 nM (active).

For `Oc1cccc2cc(-c3ccncc3)cnc12`, the Potency result was “inactive”. Regarding `Oc1c(CN2CCCC2)cc(COCc2ccccc2)c2cccnc12`, the Potency result is “inactive”.
